TEAD-YAP block: TEAD-YAP interaction inhibition | 640,000 compounds, 1.4% hits | HEK-TIYL cells, TEAD-Gal4/YAP UAS-luciferase luminescence | inhibition, % at 9.12 µM; in the data active means inhibition above about 32%
MITF primary: blocks human microphthalmia-associated transcription factor | O75030 | AlphaScreen MITF homodimerization, bead proximity signal | inhibition, % at 2.6 µM | 650,000 compounds, 0.91% hits | AID 1259374; in the data active means inhibition above about 50%
FBW7 activator: human FBW7 E3 ligase activation, primary screen; AlphaScreen FBW7–phospho-cyclin E peptide binding, activator screen; Q969H0; normalized activity (activation), % at 26.1 µM; AID 1259310; 650,000 compounds, 0.13% hits; in the data active means normalized activity above about 1.9%;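 further: purified mutant Fbw7 with reduced substrate affinity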
GPR151 ag: activators of human GPR151; AID 1508602; Q8TDV0; PathHunter beta-arrestin GPR151 cells, luminescence; 650,000 compounds, 1% hits; activation, % at 11.2 µM; in the data active means activation above about 4.9%
Target sequence (Q8TDV0 whole entry, looked up): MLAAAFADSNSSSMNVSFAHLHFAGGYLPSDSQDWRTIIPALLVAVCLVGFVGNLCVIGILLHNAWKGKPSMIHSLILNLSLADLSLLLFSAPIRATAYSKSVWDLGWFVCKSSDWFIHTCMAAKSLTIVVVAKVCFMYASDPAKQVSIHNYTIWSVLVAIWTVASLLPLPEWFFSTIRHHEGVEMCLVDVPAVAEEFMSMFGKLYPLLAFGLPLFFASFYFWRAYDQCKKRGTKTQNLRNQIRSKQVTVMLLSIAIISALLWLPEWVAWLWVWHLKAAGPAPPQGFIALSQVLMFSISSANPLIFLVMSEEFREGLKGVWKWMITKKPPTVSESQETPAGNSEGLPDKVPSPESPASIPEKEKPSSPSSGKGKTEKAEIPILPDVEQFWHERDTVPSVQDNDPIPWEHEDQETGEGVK
GPR151 confirm: human GPR151 activation, confirmation screen; activation, % at 11.2 µM; shares compounds with GPR151 ag; GPR151 PathHunter beta-arrestin cells, luminescence, 90 min; % of EA-reagent control over plate median; 6,700 tested, under 10 active;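 active means mean percent activation across replicates above the confirmation screen cutoff of 4.91%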
GPR119 ag: counter-screen for GPR151 activators: effect on human GPR119. shares compounds with GPR151 ag. GPR119 PathHunter beta-arrestin cells, luminescence, 90 min; 0 = compound-well median, 100 = enzyme-acceptor control. activation, % at 11.2 µM. 6,700 compounds, 0.3% hits. AID 1508611;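 active means mean percent activation in the counterscreen above 29.09%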;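 further: counterscreen on off-target GPR119 to flag nonselective hits from the GPR151 activator screen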
Numbers stand for hits; - = inactive; . = no result given. Compounds with a hit are over-represented: about 3.5% of the library has one in this group of screens.

SMILES | TEAD-YAP block | MITF primary | FBW7 activator | GPR151 ag | GPR151 confirm | GPR119 ag
CC(C)c1nc2ccccc2c2nn(CC(=O)N3CCN(C(=O)c4ccco4)CC3)c(=O)n12 | - | - | - | 15 | - | -
COc1cccc(-c2nc(C3CCCN3C(=O)CCCC(=O)O)n3ccccc23)c1 (stereo not drawn) | - | - | - | 5.7 | - | -
CCCCNC(=O)/C(=C/c1ccccc1)NC(=O)/C=C/c1ccco1 | - | - | - | 17 | - | -
CNC(=O)CCC(=O)N1CCOc2ccc(Cl)cc21 | - | - | - | 7.2 | - | -
CCOc1cc(CN2CCN(Cc3cccc(F)c3)CC2)ccc1OC | - | - | - | - | . | .
COc1ccccc1NC(=O)C1=C(C)NC(SCC(=O)Nc2ccccc2)=C(C#N)C1c1ccco1 (stereo not drawn) | - | - | - | - | . | .
Fc1ccccc1Nc1nc2nonc2nc1N1CCCCCC1 | - | - | - | - | . | .
COCCNC(=O)C1CCC(CNS(=O)(=O)c2ccc(OC)cc2)CC1 (stereo not drawn) | - | - | - | 6.0 | - | -
COc1cc(C#N)ccc1OCC(=O)N(C)Cc1ccc(F)cc1 | - | - | - | 8.0 | - | -
CC(C)(C)N1C(=O)c2ccccc2NC(=O)N1CCCN1C(=O)c2ccccc2C1=O | - | - | - | - | . | .
Cc1ccc2c(c1)CC(C)N2S(=O)(=O)c1nnc(NC(=O)c2ccccc2F)s1 (stereo not drawn) | - | - | - | 8.5 | - | -
CC(C)CCNc1c(-c2ccccc2)c(=O)c1=O | - | - | - | 6.9 | - | -
COc1ccccc1NC(=O)CC(NCCCN1CCOCC1)C(=O)O (stereo not drawn) | - | - | - | - | . | .
CCCC1CCC(c2nc(-c3ccccc3Cl)no2)CC1 (stereo not drawn) | - | - | - | - | . | .
N#C/C=C(\c1ccc(F)cc1)N1CCOCC1 | - | - | - | 8.4 | - | -
CCOc1ccc(NC(=O)CNC(=O)c2ccc(C(C)(C)C)cc2)cc1 | - | - | - | 9.1 | - | -
CCOC(=O)c1c(NC(=O)c2ccc([N+](=O)[O-])cc2)sc(C(=O)OC)c1C | - | - | - | 5.3 | - | -
COc1ccc2nc(NC(=O)c3sc4nc(C)[nH]c(=O)c4c3C)sc2c1 | - | - | - | - | . | .
O=[N+]([O-])c1ccccc1S(=O)(=O)N1CCN(Cc2ccccc2)CC1 | - | - | - | - | . | .
O=C(NCCCO)c1ccc(OC2CCN(CCc3ccccc3)CC2)cc1 | - | - | - | - | . | .
CCCCNC(=O)CSc1nnc(NC(C)=O)s1 | - | - | - | 6.4 | - | -
O=C(CN1C(=O)S/C(=C\c2cccs2)C1=O)N1CCCC1 | - | - | - | 5.5 | - | -
O=C(Cc1cccs1)NCC1(c2ccc(F)cc2)CC1 | - | - | - | 12 | - | -
CCOc1cnc(C(=O)NNC(=O)c2ccc(S(=O)(=O)N(C)C)cc2)o1 | - | - | - | 6.0 | - | -
CCC(C)(C)NC(=O)C(c1cccnc1)N(Cc1ccc(C)cc1)C(=O)c1csnn1 (stereo not drawn) | - | - | - | - | . | .
SMILES | TEAD-YAP block | MITF primary | FBW7 activator | GPR151 ag | GPR151 confirm | GPR119 ag
COc1ccccc1NC(=O)Cn1c(=O)n(Cc2ccccc2)c(=O)c2cccnc21 | - | - | - | 5.2 | - | -
CC(NCCN(C)C)C(=O)NCc1ccco1 (stereo not drawn) | - | - | - | - | . | .
CS(=O)(=O)Nc1ccc(-c2cnc3cccc(Nc4cncnc4)c3c2)cc1 | - | - | - | - | . | .
O=C(O)C1CCC1C(=O)N1CCCC1c1nc(-c2ccc(F)cc2)c2ccccn12 (stereo not drawn) | - | - | - | - | . | .
Cc1ccc(-n2cnc3cc(C(=O)NCc4ccc(F)cc4)ccc32)cc1Cl | - | - | - | 5.9 | - | -
CCOC(=O)c1cccc(NC(=O)c2ccccc2OCC)c1 | - | - | - | 5.5 | - | -
Clc1ccc(C2CC(c3ccc(Cl)cc3)n3nnnc3N2)cc1 (stereo not drawn) | - | - | - | - | . | .
CCCCN(CC)S(=O)(=O)c1ccc(C(=O)Nc2ccc3c4c(cccc24)C(=O)N3CC)cc1 | - | - | - | 9.7 | - | -
CCOC(=O)C(=O)Nc1nc(-c2ccc3c(c2)CCN3C(C)=O)c(C)s1 | - | - | - | - | . | .
CCN(CC)c1ccc(/C=C2/C(=O)NC(=O)N(Cc3ccc(F)cc3)C2=O)cc1 | - | - | - | 10.7 | - | -
COc1ccc(NC(=O)C2CC(=O)NC(Nc3ccc(C)cc3C)=N2)cc1 (stereo not drawn) | - | - | - | 12 | - | -
CC(C)(O)C#Cc1ccc(CN2CCCC(CNC(=O)c3cccnc3)C2)s1 (stereo not drawn) | - | - | - | - | . | .
Cc1ccc(C(=O)NC(=S)Nc2cc(-c3nc4ncccc4o3)ccc2Cl)cc1 | - | - | - | - | . | .
Cc1ccc(C2C3=C(CC(C)(C)CC3=O)Nc3c2c(=O)n(C)c(=O)n3C)cc1 (stereo not drawn) | - | - | - | 7.5 | - | -
COc1ccc(OC)c(NC(=O)C2=C(C)NC(=O)NC2c2ccc(Cl)cc2)c1 (stereo not drawn) | - | - | - | - | . | .
CN1CCN(C(=O)c2ccc(-c3nc(NCc4cccc(C(F)(F)F)c4)c4ncn(C5CCCCC5)c4n3)cc2)CC1 | - | - | - | 5.0 | - | -
COc1ccccc1C1/C(=C(/O)c2ccc(Cl)cc2)C(=O)C(=O)N1CCC(=O)O (stereo not drawn) | - | - | - | - | . | .
CC(=O)Nc1cccc(-c2csc(Nc3ccc(C)cc3)n2)c1 | - | - | - | 10 | - | -
OC(c1cccnc1)c1ccc2c(c1)CN(Cc1cccc(Cl)c1)CCO2 (stereo not drawn) | - | - | - | 41 | - | -
COC(=O)c1ccc(NC(=O)CSc2nnc(NC(C)=O)s2)cc1 | - | - | - | 6.4 | - | -
O=C1CCCCc2sccc2N1 | - | - | - | 6.4 | - | -
COc1ccc(OC)c(CNC2C3CC4CC(C3)CC2C4)c1 (stereo not drawn) | - | - | - | - | . | .
Cc1ccc2[nH]c(O)c(N=NC(=O)CNC(=O)c3ccccc3)c2c1 | - | - | - | - | . | .
Cc1nn(CC(=O)Nc2ccc(Oc3ccc(Cl)cc3)cc2)c(C)c1[N+](=O)[O-] | - | - | - | - | . | .
CC(=O)c1cc2c(cc1NS(=O)(=O)c1ccccc1)OCO2 | - | - | - | - | . | .
SMILES | TEAD-YAP block | MITF primary | FBW7 activator | GPR151 ag | GPR151 confirm | GPR119 ag
Cc1nn(C)cc1CN1CCC(CO)(CCOc2ccccc2)CC1 | - | - | - | 11 | - | -
CCOCCSC1=C(C#N)C(c2ccco2)C(C(C)=O)=C(C)N1 (stereo not drawn) | - | - | - | - | . | .
O=C(CCS(=O)(=O)c1ccc(F)cc1)Nc1ccccc1-c1nc2ccccc2[nH]1 | - | - | - | - | . | .
CC(CC(=O)Nc1cc([N+](=O)[O-])ccc1Cl)c1ccccc1 (stereo not drawn) | - | - | - | - | . | .
O=C(Nc1ccc2c(c1)OCO2)c1csc(Nc2ccncn2)n1 | - | - | - | - | . | .
CCOc1ccccc1NC(=O)NCC1CC(=O)N(c2ccc(OC)cc2)C1 (stereo not drawn) | - | - | - | - | . | .

Screening data from PubChem BioAssay.
